# Values joined by “and” are separate entries in the source; they are usually repeats but may differ in a detail not shown here. Identical values can stand only once. Inconclusive results are not listed. Entries that show only a call come without a potency. The source holds several records for some structures; these can differ, active in one and inactive in another. Active and inactive are the calls of the source. Unless noted, calls come from the whole dose curve; as a rule, active = well fitted curve in the direction sought with a large enough effect in the repeat runs; inconclusive = weak or mixed curves; inactive = no such curve, though single readings can be large; an effect the other way counts as inactive or inconclusive.
# Key:
# [1] = qHTS assay to identify small molecule agonists of the hypoxia (HIF-1) signaling pathway - cell viability counter screen (AID 1224844; calls by dose curve; note: nearly all actives have a fitted effect of over 50% in size)
# How it was run: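 HRE-bla ME-180; 0.5% dFBS; cpd 17 h, 37C, 5% CO2; CellTiter-Glo lum., 30 min RT, post-FRET read, same wells.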
# [2] = qHTS assay to identify small molecule agonists of H2AX (AID 1224845; active = well fitted activation curve with a large enough effect in the signal ratio in the repeat runs, not every such curve was filed as active; the % refers to the signal ratio; note: potency is the fitted concentration of half-maximal effect)
# How it was run: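 Wild-type CHO-K1 cells plated overnight, then exposed 3 hr at 37C to compounds at 15 concentrations (0.76% DMSO). Lysed, then HTRF anti-pH2AX(S139)-cryptate/anti-H2AX-d2 detection after 24 hr at room temperature; emissions 665 and 620 nm.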
# [3] = qHTS assay to identify small molecule agonists of the hypoxia (HIF-1) signaling pathway (AID 1224846; active = well fitted activation curve with a large enough effect in the signal ratio in the repeat runs, not every such curve was filed as active; the % refers to the signal ratio)
# How it was run: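 Reporter induction in HRE-bla ME-180 cells is taken as agonism: cells sit 5 hrs after plating, receive compounds or DMSO only, incubate 17 hrs at 37C under 5% CO2, and are loaded with CCF4-AM for beta-lactamase FRET measurement.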
# [4] = qHTS assay to identify small molecule agonists of H2AX - cell viability counter screen (AID 1224847; calls by dose curve; note: top concentration of the series differs between compounds; nearly all actives have a fitted effect of over 30% in size)
# How it was run: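 Cells plated first: CHO-K1, 1000 per well in 10% FBS medium, incubated overnight at 37C. Then 15-point compound titration added (final DMSO 0.76%) for 3 hr. Finally CellTiter-Glo added and luminescence read.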
# [5] = qHTS assay to identify small molecule antagonists of the estrogen related receptor (ERR) signaling pathway from Tox21 library (AID 1224848); note: nearly all actives have a fitted effect of over 50% in size
# How it was run: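 First, 2,000 ERR cells per well were plated and held 6 h at 37 C/5% CO2. Next, compounds in DMSO were pinned in and left 18 h at 37 C. Finally, ONE-Glo was added and luminescence read after 30 min at room temperature.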
# [6] = qHTS assay to identify small molecule agonists of the estrogen related receptor (ERR) signaling pathway from Tox21 library (AID 1224849; calls by dose curve; note: nearly all actives have a fitted effect of over 15% in size); details: ERR reporter cell line, ONE-Glo luciferase, 18 h; at 92.4 µM (top of the series) unless noted
# How it was run: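 Tox21 compounds tested for ERR agonism in an NTP reporter cell line: 18 h treatment at 37 C, then ONE-Glo luminescence.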
# [7] = qHTS RealTime-Glo MT Cell Viability Assay in HepG2 cells - 24 hour (AID 1224867); note: nearly all actives have a fitted effect of over 50% in size
# How it was run: (§1)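 Compound treatment began 5 h after plating HepG2 cells (600/well) with NanoLuc luciferase and prosubstrate. Plates stayed at 37 C for 40 h; luminescence was captured at six time points, 0 h through 40 h.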
# [8] = qHTS RealTime-Glo MT Cell Viability Assay in HEK293 cells - 32 hour (AID 1224868); note: nearly all actives have a fitted effect of over 50% in size; note: potency is the fitted concentration of half-maximal effect
# How it was run: (§2)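 Quantitative high-throughput screen of the Tox21 10K library in HEK293: cells and RealTime-Glo reagents plated together, compound added at 5 h, luminescence monitored through 40 h at 37 C.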
# [9] = A CellTox Green Cytotoxicity Assay to monitor cytotoxicity in HEK293 cells - 0 hour (AID 1224869); note: nearly all actives have a fitted effect of over 50% in size
# How it was run: (§3)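 Tox21 screen in HEK293: membrane-impermeant cyanine dye fluoresces on binding dead-cell DNA; compound pinned 5 h post-seeding, plates held at 37 C, signal read repeatedly through 40 h.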
# [10] = qHTS RealTime-Glo MT Cell Viability Assay in HepG2 cells - 40 hour (AID 1224870); note: nearly all actives have a fitted effect of over 50% in size
# How it was run: (§4)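 HepG2 cells mixed with RealTime-Glo MT reagents (NanoLuc plus cell-permeant prosubstrate) were seeded at 600 cells/well, incubated 5 h at 37 C/5% CO2, then pinned with compounds in DMSO; nonlytic luminescence tracked viability during 40 h treatment.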
# [11] = A CellTox Green Cytotoxicity Assay to monitor cytotoxicity in HEK293 cells - 40 hour (AID 1224871); note: nearly all actives have a fitted effect of over 45% in size
# How it was run: as §3
# [12] = qHTS RealTime-Glo MT Cell Viability Assay in HEK293 cells - 16 hour (AID 1224872); note: nearly all actives have a fitted effect of over 50% in size; note: potency is the fitted concentration of half-maximal effect
# How it was run: as §2
# [13] = qHTS RealTime-Glo MT Cell Viability Assay in HepG2 cells - 8 hour (AID 1224873); note: nearly all actives have a fitted effect of over 55% in size
# How it was run: as §4
# [14] = A CellTox Green Cytotoxicity Assay to monitor cytotoxicity in HEK293 cells - 24 hour (AID 1224875); note: nearly all actives have a fitted effect of over 45% in size
# How it was run: as §3
# [15] = A CellTox Green Cytotoxicity Assay to monitor cytotoxicity in HepG2 cells - 16 hour (AID 1224876); note: nearly all actives have a fitted effect of over 45% in size
# How it was run: (§5)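 Measurements at 0, 8, 16, 24, 32 and 40 h of treatment captured CellTox Green fluorescence in HepG2 cells that had been co-plated with reagent and preincubated 5 h at 37 C/5% CO2.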
# [16] = qHTS RealTime-Glo MT Cell Viability Assay in HepG2 cells - 32 hour (AID 1224877); note: nearly all actives have a fitted effect of over 55% in size
# How it was run: as §1
# [17] = A CellTox Green Cytotoxicity Assay to monitor cytotoxicity in HepG2 cells - 40 hour (AID 1224879); note: nearly all actives have a fitted effect of over 40% in size
# How it was run: as §5
# [18] = qHTS RealTime-Glo MT Cell Viability Assay in HEK293 cells - 0 hour (AID 1224880); note: top concentration of the series differs between compounds; nearly all actives have a fitted effect of over 45% in size
# How it was run: (§6)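 HEK293 + NanoLuc + prosubstrate, 600 cells/well; 5 h, 37 C/5% CO2; compound 23 nL in DMSO by pintool; 37 C; luminescence read at 0, 8, 16, 24, 32 and 40 h time points.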
# [19] = qHTS RealTime-Glo MT Cell Viability Assay in HEK293 cells - 40 hour (AID 1224874); details: RealTime-Glo luminescence; max response: stronger effect = lower value; note: nearly all actives have a fitted effect of over 50% in size
# How it was run: as §6
# [20] = A CellTox Green Cytotoxicity Assay to monitor cytotoxicity in HepG2 cells - 24 hour (AID 1224878); note: nearly all actives have a fitted effect of over 45% in size
# How it was run: as §5
Compound,Potency [1],Potency [2],outcome [3],Potency [4],Potency [5],"activity change, positive = activation [6]",Potency [7],Potency [8],Potency [9],Potency [10],Potency [11],Potency [12],Potency [13],Potency [14],Potency [15],Potency [16],Potency [17],Potency [18],max response [19],Potency [20]
CC(c1ccc(O)cc1)c1ccc(O)cc1,inactive,inactive and 56.6 µM (active),inactive,inactive,inactive,-56.9% (inactive) and -6.34% (inactive),inactive,45.9 µM (active),inactive,inactive,inactive,45.9 µM (active) and inactive,inactive,inactive,inactive,inactive,inactive,inactive,–,–
COC[C@H](C)N(C(=O)CCl)c1c(C)csc1C,inactive,inactive,inactive,inactive,inactive,9.24% (inactive),inactive,–,inactive,inactive,inactive,inactive,inactive,inactive,inactive,inactive,inactive,inactive,19.6% (inactive),inactive
Oc1ccccc1Br,inactive,inactive,inactive,inactive,–,–,inactive,inactive,inactive,inactive,inactive,inactive,inactive,inactive,inactive,inactive,inactive,inactive,3.02% (inactive),inactive
C=CC(=O)N(C)C,inactive,inactive,inactive,inactive,inactive,-4.19% (inactive),inactive,inactive,–,–,inactive,inactive,inactive,inactive,inactive,–,inactive,inactive,-0.539% (inactive),inactive
COc1ccc(/C(=C/C(=O)N2CCOCC2)c2ccc(Cl)cc2)cc1OC,inactive,inactive,inactive,inactive,inactive,-10.9% (inactive),inactive,–,–,inactive,inactive,inactive,inactive,inactive,inactive,inactive,inactive,inactive,–,inactive
COCC(=O)N(c1c(C)cccc1C)[C@H](C)C(=O)OC,inactive,inactive,inactive,inactive,inactive,-2.81% (inactive),inactive,inactive,inactive,inactive,inactive,inactive,inactive,inactive,–,inactive,inactive,inactive,-0.139% (inactive),–

# — PubChem BioAssay (Tox21)
